Screening data (PubChem)
ABCB6 inh MLPCN: human ABCB6 transporter inhibition; Q9NP58; fluorescence ratio to DMSO, % at 10 µM; 360,000 tested, 0.19% active; K562-ABCB6 porphyrin accumulation, flow cytometry, 1 h; stronger effect = lower value;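 active = fluorescence ratio to DMSO below 75%, the collection mean minus 3 SD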;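 note: signal is porphyrin accumulated inside mitochondria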
PABP FP inh: blocks human PABP binding to poly(A) RNA | P11940 | AID 2014 | calls only at 35 µM | fluorescence polarization | 290,000 tested, 1% active;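 note: calls also rest on retests at 20 µM and on dose response follow-up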
AI-2 QS modul: modulates the Vibrio harveyi AI-2 quorum sensing system | Vibrio harveyi JMH597 AI-2 luminescence/OD600 ratio, 9 h; stronger effect = lower value; strain lacks LuxN and CqsS sensors; 0 = neutral-control median | activity change, % at 7.5 µM | 300,000 tested, 0.4% active | AID 2094; in the data active = activity change below about -75%, passing the limit was not always enough;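 note: luminescence divided by OD600 gain over 9 h not by final OD600 alone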
eIF4H inh: inhibitors of RNA binding by human eIF4H. eIF4H fluorescence polarization binding assay. 290,000 tested, 0.94% active. AID 2012. Q15056. inhibition, % at 35 µM;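 note: calls also rest on retests at 20 µM and on dose response follow-up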
PHOSPHO1 inh: PHOSPHO1 (human) inhibition; Q8TCT1; recombinant PHOSPHO1, absorbance phosphatase assay; inhibition, % at 13.3 µM; 290,000 tested, 1.1% active; in the data active = inhibition above about 60%
MLLE-PAM2 inh: blocks PAM2 peptide binding to the PABP1 MLLE domain. AID 588489. 360,000 tested, 0.36% active. inhibition, % at 20 µM. GST-MLLE / FITC-PAM2 fluorescence polarization. P11940; in the data active = inhibition above about 35%, passing the limit was not always enough
JMH597 growth: retest: inhibitors of Vibrio harveyi JMH597 growth. shares compounds with AI-2 QS modul. OD600 absorbance, 9 h; lacks LuxN and CqsS sensors. AID 2726. 750 tested, 1% active. growth inhibition, % at 7.5 µM;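 active = every replicate shows growth inhibition above 50%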
BB721 const-QS lum: retest counter-screen: BB721 constitutive quorum sensing luminescence decrease | shares compounds with AI-2 QS modul | Vibrio harveyi BB721 luminescence, 9 h | inhibition, % at 7.5 µM | 750 tested, 95% active | AID 2727;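 active = inhibition above about 80% in every replicate, not just on average, limit read from the data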
BB721 growth rt: retest: blocks Vibrio harveyi BB721 growth | AID 2728 | 750 tested, 3% active | shares compounds with AI-2 QS modul | OD600 absorbance, 9 h | growth inhibition, % at 7.5 µM;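 active = every replicate shows growth inhibition above 50%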
AI-2 QS JMH597: Vibrio harveyi AI-2 signaling luminescence modulation – JMH597 strain, confirmation; 750 tested, 97% active; AID 2736; inhibition, % at 7.5 µM; shares compounds with AI-2 QS modul; Vibrio harveyi JMH597 AI-2 quorum sensing luminescence, 9 h; luxN and CqsS knockout, AI-2 only;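 active = every replicate shows more than 75% inhibition of signal versus neutral control wells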
Hits are given with their value; 0 = inactive; ? = inconclusive; - = not tested or not shown. Hits are enriched below; roughly 2.6% of the tested compounds scored in any of these assays. Unless noted, the rule behind the calls is not given here.

SMILES	ABCB6 inh MLPCN	PABP FP inh	AI-2 QS modul	eIF4H inh	PHOSPHO1 inh	MLLE-PAM2 inh	JMH597 growth	BB721 const-QS lum	BB721 growth rt	AI-2 QS JMH597
Cc1cccc(N2CC(=O)N(c3cccc(C)c3)CC2=O)c1	0	0	0	0	0	0	-	-	-	-
O=C(COC(=O)c1c2c(nc3ccccc13)CCCCC2)NCc1ccc2c(c1)OCO2	0	0	0	0	0	0	-	-	-	-
COC(=O)c1ccccc1NC(=O)CCS(=O)(=O)c1ccc(Br)s1	0	0	0	0	0	0	-	-	-	-
O=C(O)c1cccnc1Sc1ccc(Br)cc1	0	0	-84	0	0	0	0	97	0	97
CC(C)(C)c1csc(NC(=O)Cn2cnc3ccccc3c2=O)n1	0	0	-95	0	0	0	0	97	0	98
O=C(Cc1ccc(Cl)cc1)N/N=C/c1ccncc1	0	0	-81	0	0	0	0	92	0	92
O=C(Nc1ccc(Nc2ccccc2)cc1)c1ccccc1	-	-	-91	-	-	-	0	95	0	96
Cc1ccc(S(=O)(=O)N2C[C@H]3[C@H]4C(=O)N(C)C(=O)[C@H]4CC(=O)[C@H]3[C@@H]2c2ccccc2F)cc1	0	-	-	-	-	0	-	-	-	-
Cc1ccc(S(=O)(=O)/C=C/c2ccccc2)cc1	0	0	-85	0	0	0	0	93	0	100
O=c1oc2ccccc2cc1NCc1ccccc1O	0	0	-94	0	0	0	0	97	0	98
Cc1cn([C@H]2C[C@H](O)[C@@H](/C=C/C(=O)NCc3ccco3)O2)c(=O)[nH]c1=O	0	-	-	-	-	0	-	-	-	-
Cc1ccc(-c2[nH]ncc2C(=O)c2ccc(Br)cc2)c(O)c1	0	0	-95	0	0	0	0	97	0	98
Cc1cccn2c(=O)c(/C=C(\C#N)S(=O)(=O)c3ccccc3)c(N3CCN(C)CC3)nc12	0	0	0	0	0	0	-	-	-	-
COc1cccc(NC(=O)Cn2nnc(-c3ccccc3N)n2)c1	0	0	-81	0	0	0	0	97	0	97
CC(C)(C)c1ccc(OCC(=O)N2CCN(c3ncccn3)CC2)cc1	0	0	-86	0	0	0	0	93	0	95
Clc1ccc(CON/C=N/c2ncnc3sccc23)c(Cl)c1	0	0	-95	0	0	0	0	90	0	94
CCc1ccc(C(O)c2ncc(-c3cccc(OC)c3)[nH]2)cc1 (centres undefined)	0	-	-	-	-	0	-	-	-	-
CN1CSC2=C(C#N)C(c3cccc(OCc4ccccc4)c3)CC(=O)N2C1 (centres undefined)	0	0	0	0	0	0	-	-	-	-
O=C(O)CN=C(Nc1cc(Cl)cc(Cl)c1)NC(c1ccccc1)c1ccccc1	0	-	-	-	-	-	-	-	-	-
Cc1ccc(OC2CCN(C(=O)[C@H]3O[C@@H](n4ccc(=O)[nH]c4=O)[C@H](O)[C@@H]3O)CC2)cc1	0	-	-	-	-	0	-	-	-	-
COc1cccc(CC(=O)Nc2cccc3ccccc23)c1	0	0	0	0	0	0	-	-	-	-
CC1(c2ccccc2)NC(=O)N(CC(=O)Nc2cccc(C#N)c2)C1=O (centres undefined)	0	0	-95	0	0	0	0	97	0	98
CCCOC(=O)c1ccc(NS(=O)(=O)c2cccs2)cc1	0	0	-86	0	0	0	0	89	0	99
O=C(OCc1ccccc1)N1CCC2CC1c1c2cccc1N1CCOCC1 (centres undefined)	0	-	-	-	-	0	-	-	-	-
CCC1(c2ccccc2)NC(=O)N(CC(=O)Nc2cccc(C#N)c2)C1=O (centres undefined)	0	0	-94	0	0	0	0	96	0	97
CNc1cc(-c2cccc(C(=O)N3CCOCC3)c2)ncn1	0	-	-	-	-	0	-	-	-	-
O=C(NCc1ccc2c(c1)OCO2)c1ccc2c(c1)OCO2	0	0	0	0	0	0	-	-	-	-
Cc1ccc(NC(=O)C2CCN(S(=O)(=O)c3cccnc3)CC2)cc1C	0	0	-89	0	0	0	0	95	0	96
CCOC(=O)Oc1ccc2c(=O)c(Oc3cccc(C)c3)coc2c1	0	0	-85	0	0	0	75	97	?	97
